Assay results from PubChem BioAssay (NCI).
The panel holds about 79,000 compounds, 15% with a hit somewhere; the sample as a whole holds those more often. Calls of active or inactive are those of the source. Rule as the data show it: active = growth inhibition above about 70%; inactive = the rest.

Assays:
[1] = NCI Yeast Anticancer Drug Screen. Data for the rad52 strain (AID 147);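 also: 0% = growth of vehicle-treated control cultures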; conditions: S. cerevisiae rad52 mutant growth inhibition, active compounds read high
How it was run: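 Compounds are applied to a genetically defined yeast strain lacking normal DNA damage repair, and inhibition of growth is expressed relative to cultures given vehicle only.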

[2] = NCI Yeast Anticancer Drug Screen. Data for the wt1 strain (AID 149);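 also: 0% = growth of vehicle-treated wt1 cultures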; conditions: S. cerevisiae wt1 strain (SPY 50644) growth inhibition, active compounds read high
How it was run: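 wt1 strain grown with compound or vehicle; inhibition taken from the growth difference.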

[3] = NCI Yeast Anticancer Drug Screen. Data for the rad50EPP+ strain (AID 151);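 also: 0% = growth of vehicle-treated control cultures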; conditions: S. cerevisiae rad50 mutant strain, active compounds read high
How it was run: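 Compounds were applied to the rad50EPP+ yeast strain, which bears a defined DNA repair alteration, and growth inhibition was determined relative to vehicle-treated cultures.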

[4] = NCI Yeast Anticancer Drug Screen. Data for the mgt1 strain (AID 153); conditions: S. cerevisiae mgt1 mutant growth inhibition, active compounds read high
How it was run: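 Strain: mgt1 yeast, one of a set carrying defined DNA damage repair or cell cycle control alterations. Compound-treated growth compared with vehicle.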

[5] = NCI Yeast Anticancer Drug Screen. Data for the rad50 strain (AID 155);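 also: 0% = growth of vehicle-only cultures of the same strain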; conditions: S. cerevisiae rad50 strain growth inhibition, active compounds read high
How it was run: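 DNA repair mutant yeast, compound exposure, growth read-out; inhibition is taken relative to vehicle.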

[6] = NCI Yeast Anticancer Drug Screen. Data for the mec2-1 strain (AID 157); conditions: S. cerevisiae mec2-1 strain, active compounds read high
How it was run: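 Strain: mec2-1 (DNA repair/cell cycle alteration). Compound exposure, then growth measured; inhibition expressed relative to vehicle.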

[7] = NCI Yeast Anticancer Drug Screen. Data for the sgs1 mgt1 strain (AID 161);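 also: 0% = growth of cultures given vehicle only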; conditions: S. cerevisiae sgs1 mgt1 strain, active compounds read high
How it was run: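 Mutant yeast exposed to compound; growth scored against vehicle-only wells.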

[8] = NCI Yeast Anticancer Drug Screen. Data for the CLN2oe strain (AID 163);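 also: 0% = growth of vehicle-only control cultures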; conditions: S. cerevisiae CLN2oe strain, active compounds read high
How it was run: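 Growth of a genetically modified yeast strain is measured after compound exposure and compared with cultures given vehicle alone.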

[9] = NCI Yeast Anticancer Drug Screen. Data for the cln2 rad14 strain (AID 165);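 also: 0% = growth equal to vehicle treated cultures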; conditions: S. cerevisiae cln2 rad14 strain, active compounds read high
How it was run: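 Compounds are applied to the cln2 rad14 yeast strain, and growth is then compared with that of vehicle-treated cultures to give inhibition.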

[10] = NCI Yeast Anticancer Drug Screen. Data for the bub3 strain (AID 167); conditions: S. cerevisiae bub3 mutant strain, active compounds read high
How it was run: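 In this screen, a yeast mutant lacking normal mitotic checkpoint function is challenged with compound. Relative growth versus vehicle gives the inhibition value.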

[11] = NCI Yeast Anticancer Drug Screen. Data for the wt2 strain (AID 169);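 also: 0% = growth of vehicle-treated yeast cultures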; conditions: S. cerevisiae wt2 strain growth inhibition, active compounds read high
How it was run: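 This strain belongs to a panel of yeast strains with defined genetic alterations in DNA damage repair or cell cycle control. Compounds are applied, and growth inhibition is measured against vehicle-treated cultures.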

[12] = NCI Yeast Anticancer Drug Screen. Data for the mlh1 strain (AID 171);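 also: 0% = growth of vehicle-treated control cultures of the same strain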; conditions: S. cerevisiae mlh1 strain growth inhibition, active compounds read high
How it was run: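 Growth of the mutant yeast strain after compound exposure, expressed as inhibition relative to vehicle-only controls.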

[13] = NCI Yeast Anticancer Drug Screen. Data for the sgs1 strain (AID 173);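 also: 0% = growth of vehicle-only control cultures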; conditions: S. cerevisiae sgs1 mutant, active compounds read high
How it was run: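 Growth of a yeast strain bearing a defined genetic alteration is measured after compound treatment. Inhibition is expressed relative to vehicle-only controls.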

[14] = NCI Yeast Anticancer Drug Screen. Data for the mlh1 rad18 strain (AID 175); conditions: S. cerevisiae mlh1 rad18 strain growth inhibition, active compounds read high
How it was run: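 Read-out is yeast growth inhibition, calculated against vehicle-only controls. The compound was applied to a strain engineered with DNA damage repair alterations.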

[15] = NCI Yeast Anticancer Drug Screen. Data for the rad18 strain (AID 177); conditions: S. cerevisiae rad18 mutant growth inhibition, active compounds read high
How it was run: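 Growth of the mutant yeast strain after compound exposure, normalised to vehicle-only cultures.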

[16] = at 5.0 µM (retest, dose inferred, filed as 0.5)
[17] = at 50.0 µM (retest, dose inferred, filed as 5.0)

Measured: growth inhibition

COc1cc2cc3c4cc(OC)c(OC)cc4cc[n+]3c(C)c2cc1OC
inactive: [1]; at 1.2 µM -21% | [1]; at 3.7 µM -21% | [1]; at 11.0 µM -16% | [1]; at 33.0 µM -20% | [1]; at 100.0 µM -13% | [2]; at 1.2 µM -33% | [2]; at 3.7 µM -31% | [2]; at 11.0 µM -32% | [2]; at 33.0 µM -37% | [2]; at 100.0 µM -31% | [3]; at 1.2 µM -18% | [3]; at 3.7 µM -17% | [3]; at 11.0 µM -21% | [3]; at 33.0 µM -20% | [3]; at 100.0 µM -26% | [4]; at 1.2 µM -21% | [4]; at 3.7 µM -29% | [4]; at 11.0 µM -38% | [4]; at 33.0 µM -34% | [4]; at 100.0 µM -31% | [5]; at 1.2 µM 5% | [5]; at 3.7 µM 1% | [5]; [16] 59% | [5]; at 11.0 µM 3% | [5]; at 33.0 µM 10% | [5]; at 50.0 µM 51.4% | [5]; at 100.0 µM 7% | [6]; at 1.2 µM -13% | [6]; at 3.7 µM -11% | [6]; at 11.0 µM -7% | [6]; at 33.0 µM -16% | [6]; at 50.0 µM 6.05% | [6]; at 100.0 µM -5% | [7]; [16] -28% | [7]; [17] -6% | [7]; at 50.0 µM 36.6% | [8]; at 1.2 µM -22% | [8]; at 3.7 µM -35% | [8]; at 11.0 µM -28% | [8]; at 33.0 µM -39% | [8]; at 100.0 µM -5% | [9]; [16] 61% | [9]; [17] 26% | [9]; at 50.0 µM 15.2% | [10]; at 1.2 µM 0% | [10]; at 3.7 µM 12% | [10]; [16] 5% | [10]; at 11.0 µM 13% | [10]; at 33.0 µM 6% | [10]; [17] 19% | [10]; at 100.0 µM 9% | [11]; at 1.2 µM -30% | [11]; at 3.7 µM -28% | [11]; at 11.0 µM -35% | [11]; at 33.0 µM -31% | [11]; at 100.0 µM -22% | [12]; at 1.2 µM -34% | [12]; at 3.7 µM -28% | [12]; at 11.0 µM -35% | [12]; at 33.0 µM -39% | [12]; at 100.0 µM -49% | [13]; at 1.2 µM -19% | [13]; at 3.7 µM -17% | [13]; at 11.0 µM -28% | [13]; at 33.0 µM -27% | [13]; at 100.0 µM -11% | [14]; [16] 55% | [14]; at 50.0 µM -76.2% | [15]; at 1.2 µM -23% | [15]; at 3.7 µM -27% | [15]; at 11.0 µM -23% | [15]; at 33.0 µM -22% | [15]; at 100.0 µM -22%
active: [5]; [17] 92% | [6]; [16] 73% | [6]; [17] 83% | [10]; at 50.0 µM 79.8% | [14]; [17] 80%
